The source of these data is PubChem BioAssay.

Test [1] deals with Tumor necrosis factor receptor superfamily member 10B (Homo sapiens) (UniProt O14763). In words: viability loss of caspase-8 NB7 cells with TRAIL – with/without TRAIL, luminescence panel, confirmation (AID 651596). The note with it: NB7 neuroblastoma + caspase-8, TRAIL sensitization, NB7 Caspase-8, with TRAIL, mean of runs, at 10 µM, stronger effect = higher value.
Test in test [2]: as above
The note with it: NB7 neuroblastoma + caspase-8, without TRAIL, NB7 Caspase-8, without TRAIL, mean of runs, at 10 µM.

Tumor necrosis factor receptor superfamily member 10B (Homo sapiens), sequence (O14763 whole entry, looked up): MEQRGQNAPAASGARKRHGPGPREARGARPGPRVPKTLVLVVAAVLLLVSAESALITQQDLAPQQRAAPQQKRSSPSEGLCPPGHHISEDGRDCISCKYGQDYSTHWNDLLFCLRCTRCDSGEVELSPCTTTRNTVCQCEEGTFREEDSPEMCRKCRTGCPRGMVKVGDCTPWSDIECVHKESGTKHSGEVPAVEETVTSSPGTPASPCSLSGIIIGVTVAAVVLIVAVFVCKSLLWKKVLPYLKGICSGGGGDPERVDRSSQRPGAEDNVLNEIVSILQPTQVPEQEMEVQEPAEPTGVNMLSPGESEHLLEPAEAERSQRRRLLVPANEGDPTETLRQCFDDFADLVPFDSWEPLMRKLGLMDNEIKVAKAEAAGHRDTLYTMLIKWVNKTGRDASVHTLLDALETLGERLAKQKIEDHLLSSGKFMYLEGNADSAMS

On to `CCCc1ccc(-c2cc(C(=O)Nc3ccc([N+](=O)[O-])cn3)c3ccccc3n2)cc1`, for which the activity in test [1] was determined as 43.2%; in test [2], 33.6%.
Regarding `FC(F)(F)c1cc(Cl)c2nc(-c3ccccc3)cn2c1`, the activity came to 65% in test [1] and 76.1% in test [2].
Taken in the same sequence, the figures for `CC(C)N(Cc1ccccc1)C(=O)COC(=O)c1cnc(Cl)c(Cl)c1` were 81.2% and 72%.
As to `COC(=O)c1sc(NC(=S)NC(=O)c2ccccc2C)nc1C`, the activity in test [1] worked out at 58%; in test [2], 61.3%.
Taken in the same sequence, the figures for `CCCCCCN(C(=O)CCl)c1ccccc1` were 98.8% and 99.2%.
Consider `C=CCOc1ccccc1CN(C(=O)CCl)c1ccc2c(c1)OCO2`, for which the results for the activity in test [1] and in test [2] were 99% and 98.1%, respectively.
Taken in the same sequence, the figures for `O=C(Nc1cccc(-n2cnnn2)c1)c1ccc(C(F)(F)F)cc1` were 21.7% and 10.3%.
Taken in the same sequence, the figures for `CCc1nn2cc(-c3ccccc3)nc2s1` were 79.7% and 78.6%.
Taken in the same sequence, the figures for `Cc1nn(Cc2ccc(Cl)cc2Cl)c(C)c1NC(=O)CCl` were 95.8% and 97.8%.
Consider `O=C(Nc1ccc2nc(-c3ccco3)[nH]c2c1)c1cccs1`, for which the activity in test [1] was 72.4%; in test [2] it was 80.6%.
Taken in the same sequence, the figures for `COc1cc2sc3ccc(-c4ccc(CN5CCOCC5)cc4)cc3c(=O)c2cc1OC` were 46.9% and 41.8%.
Taken in the same sequence, the figures for `Cc1ccc(/C=C/C2=NN(C)C(=O)CC2)cc1` were 46.6% and 40.1%.
`Cc1occc1C(=O)O/N=C(\N)c1ccccc1`: the activity was 89.7% in test [1] and 92.8% in test [2].
`Brc1ccc(-c2ccc(/C=N/Nc3nc4ccccc4[nH]3)o2)cc1`: the activity in test [1] was determined as 51.5%; in test [2], 42.5%.
Taken in the same sequence, the figures for `CC(=O)Nc1ccc(NC(=O)CSc2nnc(NC(=O)c3ccccc3F)s2)cc1` were 69.5% and 63.9%.
Taken in the same sequence, the figures for `Cc1ccc(-c2cc3nc4c(c(=O)n3[nH]2)CCCC4)cc1` were 55.2% and 54.7%.
Taken in the same sequence, the figures for `Cc1ccc(Nc2nc(N)nc(CCl)n2)c(C)c1` were 98.9% and 98.6%.
Take `O=C(Nc1ccc2c(c1)OCCO2)c1ccccn1`: the values for the activity in test [1] and in test [2] were 75.8% and 69.1%, respectively.
Taken in the same sequence, the figures for `Clc1ncnc2c1oc1ccccc12` were 82.7% and 60.4%.
Consider `CC(C)(C)c1ccc(-c2nc3cc(N)ccc3o2)cc1`, for which the activity is 81.9% in test [1] and 80.5% in test [2].
Taken in the same sequence, the figures for `COc1ccc(C2NN=C(c3ccc(C)cc3)S2)cc1` (stereo unspecified) were 51.8% and 42.1%.
Taken in the same sequence, the figures for `N/C(=N\OC(=O)c1ccc([N+](=O)[O-])cc1Cl)c1ccccn1` were 90.2% and 87.3%.
With `Nc1ccc(-c2ncc(-c3ccccc3)o2)cc1`, the results for the activity in test [1] and in test [2] were 28.2% and 29.8%, respectively.
Taken in the same sequence, the figures for `C=CCOc1cccc(/C=C/c2nc3ccccc3c(=O)[nH]2)c1` were 66.8% and 64.8%.
Taken in the same sequence, the figures for `CCC(=O)N1CCN(c2ccc(NC(=O)c3cc4ccccc4o3)cc2Cl)CC1` were 79.6% and 54.4%.
`COc1ccc2cc3cc(C(=O)N4CCCCCC4)oc3nc2c1`: the values for the activity in test [1] and in test [2] were 45.1% and 41.9%, respectively.
Taken in the same sequence, the figures for `CCc1ccc(-c2cc3c(=O)n(CC(=O)NCCCN4CCC(Cc5ccccc5)CC4)nc(C)n3n2)cc1` were 55.9% and 71.5%.
Taken in the same sequence, the figures for `Cc1ccc(Nc2nc(N)c3ccccc3n2)cc1Cl` were 75.7% and 73.1%.
Taken in the same sequence, the figures for `CCOc1ccc(/C=C/C(=O)c2c(O)cc(C)oc2=O)cc1` were 74.8% and 77.8%.
For the molecule `O=C(CC(Nc1ccc(F)cc1)C(=O)O)c1ccccc1` (stereo unspecified), the values for the activity in test [1] and in test [2] were 63.3% and 53.1%, respectively.
Taken in the same sequence, the figures for `COC(=O)c1cc(OCC(=O)Nc2ccc3c(c2)CCC3)cc(C(=O)OC)c1` were -14.7% and -57.5%.
With `Cc1ccc(C)c(C(=O)O/N=C(\N)c2ccc(Br)cc2)c1`, the activity in test [1] stood at 80.1%; in test [2], 78.7%.
Taken in the same sequence, the figures for `O=C(COc1ccc(/C=N/NC(=O)c2cc3ccccc3o2)cc1Br)Nc1ccccc1` were 93% and 96.8%.
Taken in the same sequence, the figures for `CCOC(=O)C1CCN(C(=O)C2c3ccccc3C(=O)N(C)C2c2ccc(OC)cc2)CC1` (stereo unspecified) were 66.1% and 60.9%.
Taken in the same sequence, the figures for `COc1ccc(C(=O)NNC(=S)NC(=O)/C=C/c2cccs2)cc1` were 36.2% and 42.2%.
Regarding `C/C(=N\NC(=O)COc1ccc(C(C)(C)C)cc1)c1ccc(-n2ccnc2)cc1`, the activity is 63.5% in test [1] and 49.1% in test [2].
Taken in the same sequence, the figures for `O=C(N/N=C/c1ccc(-c2cccc(C(F)(F)F)c2)o1)c1cccc(F)c1` were 62.7% and 50.6%.
Taken in the same sequence, the figures for `COc1ccccc1NC(CC(=O)c1ccccc1)C(=O)OCC(=O)c1ccc(F)cc1` (stereo unspecified) were 69.5% and 65.9%.
Taken in the same sequence, the figures for `CN(C)C=Nc1ccc2nc3c(cc2c1)[nH]c1ccccc13` were 76.7% and 76.3%.
For the molecule `N#Cc1c(C#N)c(SSc2c(C#N)c(C#N)c(N)n2-c2ccccc2)n(-c2ccccc2)c1N`, the results for the activity in test [1] and in test [2] were -0.075% and 72.1%, respectively.
Taken in the same sequence, the figures for `CCOC(=O)C1=CCN(S(=O)(=O)c2ccccc2Cl)C1c1cccc(F)c1` (stereo unspecified) were -2.9% and 11.8%.
Taken in the same sequence, the figures for `O=C(Nc1nnc(SCC(=O)N2CCOCC2)s1)c1ccccc1` were 80% and 77.4%.
As for `Cc1ccc2nc(NC(=O)c3cccs3)sc2c1`, the activity in test [1] was found to be 72.1%; in test [2], 71.2%.
Taken in the same sequence, the figures for `O=C(Nc1ccc2c(c1)OCCO2)c1ccc(Br)s1` were 74.3% and 66.8%.
Taken in the same sequence, the figures for `COc1ccc(C(=O)O/N=C(\N)c2ccccc2Cl)cc1OC` were 95.7% and 92.8%.
With `Cc1ccc(O)c(-c2cc(-c3ccc(F)cc3)no2)c1`, the results for the activity in test [1] and in test [2] were 71.2% and 57.8%, respectively.
Taken in the same sequence, the figures for `Cc1ccc2cc(/C=N/Nc3nc4ccccc4[nH]3)c(Cl)nc2c1` were 88.2% and 83.6%.
Taken in the same sequence, the figures for `Cc1cc(C(=O)Nc2sc3c(c2C#N)CCCC3)no1` were 53% and 52.5%.
